These results are taken from PubChem BioAssay.

SMILES strings stand for the structures. Records with an inconclusive call do not appear. Active and inactive are the calls of the source. Unless noted, the rule behind the calls is not given here.

In experiment [1] the target is ATP-dependent translocase ABCB1 (Homo sapiens) (UniProt P08183). Description: P-glycoprotein substrate transport blockade – cell-based (AID 377; in the data active = fluorescence slope change above about 50%). The following applies: MDR1-expressing cells, fluorescent substrate accumulation slope; stronger effect = higher value; concentration not given here.
Chain of ATP-dependent translocase ABCB1 (Homo sapiens) (P08183 whole entry, looked up): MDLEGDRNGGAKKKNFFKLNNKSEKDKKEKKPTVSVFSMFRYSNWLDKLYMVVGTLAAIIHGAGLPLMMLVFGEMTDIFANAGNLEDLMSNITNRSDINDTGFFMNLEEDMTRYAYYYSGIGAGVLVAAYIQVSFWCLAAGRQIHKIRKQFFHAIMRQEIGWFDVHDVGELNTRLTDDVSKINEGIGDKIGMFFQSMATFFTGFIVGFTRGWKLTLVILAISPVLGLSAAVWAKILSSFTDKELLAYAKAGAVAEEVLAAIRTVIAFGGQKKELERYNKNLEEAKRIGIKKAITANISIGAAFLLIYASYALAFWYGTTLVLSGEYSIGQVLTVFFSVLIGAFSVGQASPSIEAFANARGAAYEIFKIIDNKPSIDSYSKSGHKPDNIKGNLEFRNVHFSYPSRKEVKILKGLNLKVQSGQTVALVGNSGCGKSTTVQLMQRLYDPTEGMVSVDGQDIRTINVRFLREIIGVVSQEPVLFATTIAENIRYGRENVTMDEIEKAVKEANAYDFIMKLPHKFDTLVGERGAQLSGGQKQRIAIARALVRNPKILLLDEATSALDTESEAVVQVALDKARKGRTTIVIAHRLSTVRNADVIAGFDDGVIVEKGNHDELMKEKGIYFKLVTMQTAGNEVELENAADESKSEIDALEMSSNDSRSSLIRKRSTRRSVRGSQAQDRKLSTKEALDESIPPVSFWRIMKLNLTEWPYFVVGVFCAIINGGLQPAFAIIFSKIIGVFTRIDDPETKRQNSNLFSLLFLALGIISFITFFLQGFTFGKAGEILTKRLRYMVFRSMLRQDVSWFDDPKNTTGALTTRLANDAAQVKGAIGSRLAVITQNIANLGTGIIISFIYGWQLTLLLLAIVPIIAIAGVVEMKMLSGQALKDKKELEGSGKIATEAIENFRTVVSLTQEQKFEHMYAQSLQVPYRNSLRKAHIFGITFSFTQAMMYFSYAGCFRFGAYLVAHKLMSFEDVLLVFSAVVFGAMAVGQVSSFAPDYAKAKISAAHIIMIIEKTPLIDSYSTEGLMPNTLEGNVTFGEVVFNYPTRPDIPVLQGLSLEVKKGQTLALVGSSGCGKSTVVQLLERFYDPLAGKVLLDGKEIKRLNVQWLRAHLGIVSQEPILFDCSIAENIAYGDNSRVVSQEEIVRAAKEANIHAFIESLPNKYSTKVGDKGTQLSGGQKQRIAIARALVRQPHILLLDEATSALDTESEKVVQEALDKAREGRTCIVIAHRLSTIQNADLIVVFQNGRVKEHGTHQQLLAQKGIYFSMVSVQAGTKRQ
Experiment [2] can be described thus: GFP-Q80 aggregate reduction, neuronal-like cells, cell-based, NGF-treated PC12, GFPQ80 (AID 1614).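 Note: lower means fewer inclusions and 0 means no inclusions at all.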 The following applies: PC12 NGF-treated GFP-polyQ80 inclusion reduction.
A short description of experiment [3]: compounds altering circadian rhythm period length – cell-based, LOPAC library, luminescence reporter (AID 2774).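 Note: values are relative to mean of DMSO wells on each plate.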 The note with it: circadian reporter cells, at 7 µM, actives lie on both sides.
For experiment [4], the system named is Hepatitis C virus NS3 helicase. In words: blockers of NS3h binding to ssDNA – biochemical, fluorescence polarization, LOPAC1280 library, primary screen (AID 687035; in the data active = inhibition above about 37%). The following applies: Purified HCV NS3 helicase, Cy5-dT15 ssDNA binding fluorescence polarization; stronger effect = higher value; concentration not given here.
Experiment [5] is described as follows: compounds altering Cy5-DNA-NS3h complex signal – biochemical, LOPAC1280, artefact control for HCV NS3 helicase inhibitor project (AID 687037). The note with it: Cy5-DNA-NS3h complex fluorescence interference counterscreen.
Experiment [6] in a line: blockers of cellular phospholipid synthesis – cell-based, LOPAC library, screen 4, primary screen (AID 1347384). The note with it: animal cells, phospholipid biosynthesis inhibition screen; at 10 µM.
A short description of experiment [7]: viability loss in pontine glioma line – cell-based, SU-DIPG-XVII, MIPE5.0, CellTiter-Glo, qHTS, dose response (AID 1347060; cut-off not given, nearly all actives have AC50 up to about 26 µM;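 for AC50: cells exposed to compound for 48 hours before viability readout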). The following applies: CellTiter-Glo ATP luminescence.
The nature of experiment [8]: viability loss in pontine glioma line – cell-based, SU-DIPG-IV, MIPE4.0, CellTiter-Glo, qHTS, dose response (AID 1347063; cut-off not given, nearly all actives have AC50 up to about 30 µM;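 note: compound exposure lasted 48 hours before the viability readout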). The following applies: CellTiter-Glo ATP luminescence.
A short description of experiment [9]: viability loss in pontine glioma line – cell-based, SU-DIPG-XIII, MIPE5.0, CellTiter-Glo, qHTS, dose response (AID 1347064; cut-off not given, nearly all actives have AC50 up to about 23 µM;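 for AC50: cells exposed to compound for 48 hours before the viability read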). The following applies: CellTiter-Glo ATP luminescence.
Experiment [10] in a line: growth inhibition of DIPG cells – cell-based, MIPE4.0 library, CellTiter-Glo luminescence, qHTS (AID 1347066; cut-off not given, nearly all actives have AC50 up to about 30 µM;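 note: cells exposed to compound for 48 hours before readout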). The note with it: SU-DIPG-VI viability, CellTiter-Glo ATP luminescence.
Experiment [11] in a line: JHH-DIPG-1 glioma cell viability, MIPE5.0 library, CellTiter-Glo luminescence, qHTS (AID 1347067; cut-off not given, nearly all actives have AC50 up to about 26 µM;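 note: cells exposed to compound for 48 hours before readout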). The following applies: JHH-DIPG-1 glioma viability, CellTiter-Glo ATP luminescence.
A short description of experiment [12]: growth inhibition of DIPG cells – cell-based, MIPE5.0 library, qHTS (AID 1347068; cut-off not given, nearly all actives have IC50 up to about 30 µM;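 for IC50: cells exposed to compound for 48 hours before viability readout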). The following applies: SU-DIPG-XXV viability.
For experiment [13], the system named is Aerobactin synthetase IucA (Klebsiella pneumoniae). Description: inhibition of K. pneumoniae IucA enzyme – biochemical, Tocris library, absorbance (AID 1345561).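 Note: 100% = enzyme without compound and 0% = no enzyme.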 The note with it: purified IucA enzyme assay, absorbance (OD) read-out; stronger effect = lower value;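 tested at 8 µM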.
Experiment [14] is described as follows: viability loss in pontine glioma line – cell-based, SU-DIPG-XIII, MIPE4.0, CellTiter-Glo, qHTS, dose response (AID 1347061; cut-off not given, nearly all actives have AC50 up to about 37 µM;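 note: cells exposed to compound for 48 hours before readout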). The following applies: CellTiter-Glo ATP luminescence.
Experiment [15] is described as follows: viability loss in pontine glioma line – cell-based, JHH-DIPG-1, MIPE4.0, CellTiter-Glo, qHTS, dose response (AID 1347062; cut-off not given, nearly all actives have AC50 up to about 27 µM). The following applies: JHH-DIPG-1 viability, CellTiter-Glo ATP luminescence.
Experiment [16] in a line: viability loss in pontine glioma line – cell-based, SU-DIPG-XXV, MIPE5.0, CellTiter-Glo, qHTS, dose response (AID 1347065; cut-off not given, nearly all actives have AC50 up to about 26 µM;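 note: cells exposed to compound for 48 hours before ATP readout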). The following applies: CellTiter-Glo ATP luminescence.
A short description of experiment [17]: compounds altering HSF1 focus formation in cells – imaging, Selleck Cancer Library (AID 1347162; in the data active = plate-normalised HSF1 focus index below about 0.46). The note with it: human cells, HSF1 nuclear foci imaging, at 10 µM; SSMD: measured here: HSF1 foci SSMD mean; cell count: measured here: cell number; plate-normalised HSF1 focus index: stronger effect = lower value.

On to `CC(=O)CCCCn1c(=O)c2c(ncn2C)n(C)c1=O`, for which the fluorescence slope change in experiment [1] is 121% (active). Also, the inclusion score in experiment [2] stood at 2. Besides, the period change in experiment [3] is 0.02 h (inactive). Further, in experiment [4], the inhibition was -4% (inactive). The fluorescence ratio (interference) in experiment [5] was 1 (inactive). The compound was called inactive in experiment [6].
In the case of `CC(C)(C)NCC(O)c1cc(O)cc(O)c1` (stereo not given), in experiment [1], the fluorescence slope change is 23.2% (inactive). The compound further returned an inclusion score in [2] of 2. Also, the period change in [3] was 0.03 h (inactive). Further, in [4], the inhibition was -2% (inactive). The fluorescence ratio (interference) in [5] was 1 (inactive). Also, in experiment [6], the compound was called inactive.
Turning to `CC(C)[N+](C)(CCOC(=O)C1c2ccccc2Oc2ccccc21)C(C)C`, in experiment [1], the fluorescence slope change is 80.1% (active). The same compound displayed an inclusion score in experiment [2] of 2. The period change in experiment [3] was 0.06 h (inactive). Moreover, the inhibition in experiment [4] is 0% (inactive). The fluorescence ratio (interference) in experiment [5] is 1 (inactive). Moreover, in experiment [6], the call was inactive.
Take `OC(CCN1CCCCC1)(c1ccccc1)C1CCCCC1` (stereo not given): in experiment [1], the fluorescence slope change was 66% (active). Besides, the period change in [3] is 0 h (inactive). Further, the inhibition in experiment [4] is 0% (inactive). Also, in [5], the fluorescence ratio (interference) was 1 (inactive). The compound was classed as inactive in [6].
In the case of `Cc1ccc(Cl)c(Nc2ccccc2C(=O)O)c1Cl`, the fluorescence slope change in experiment [1] is 27.6% (inactive). For the same compound, in [2], the inclusion score amounted to 2. In experiment [3], the period change is 0.13 h (inactive). Further, the inhibition in experiment [4] is 0% (inactive). For the same compound, the fluorescence ratio (interference) in experiment [5] was 1 (inactive). Moreover, the compound was called inactive in [6].
For the compound `C[C@H](CS)C(=O)N1CCC[C@H]1C(=O)O`, in experiment [2], the inclusion score is 2. For the same compound, the period change in experiment [3] is 0.01 h (inactive). The inhibition in experiment [4] was 0% (inactive). The fluorescence ratio (interference) in experiment [5] is 1 (inactive). Also, the compound was classed as inactive in [6].
Compound `COc1ccc2cc(CCC(C)=O)ccc2c1` showed an inclusion score in [2] of 2.
The same measure, in the same setting: next, `CCCN(CCC)S(=O)(=O)c1ccc(C(=O)O)cc1`: 2; `c1ccc2c(CC3=NCCN3)cccc2c1`: 1.5.
`Cc1cccc(CN2CCN(C(c3ccccc3)c3ccc(Cl)cc3)CC2)c1` (stereo not given): the AC50 is 23.5 µM (active) in experiment [7]; 18.7 µM (active) in experiment [8]; 20.9 µM (active) in experiment [9]; 20.9 µM (active) in experiment [10]; 16.6 µM (active) in experiment [11]. Moreover, in experiment [12], the IC50 was 23.5 µM (active).
Take `CC(C)(C)NC[C@H](O)COc1nsnc1N1CCOCC1`: in experiment [13], the remaining activity is 95.7% (inactive).
As for `CCCSc1ccc2nc(NC(=O)OC)[nH]c2c1`, in experiment [1], the fluorescence slope change is 97.2% (active).
`C[C@@H]1O[C@@H](OC[C@H]2O[C@@H](Oc3c(-c4ccc(O)c(O)c4)oc4cc(O)cc(O)c4c3=O)[C@H](O)[C@@H](O)[C@@H]2O)[C@H](O)[C@H](O)[C@H]1O` showed an inclusion score in [2] of 2.
In the case of `C[C@]12CCC(=O)C=C1CC[C@@H]1[C@@H]2[C@@H](O)C[C@@]2(C)[C@H]1CC[C@]2(O)C(=O)COC(=O)CCC(=O)O`, the period change in experiment [3] was -0.475 h (inactive).
`OCCN1C[C@H](O)[C@@H](O)[C@H](O)[C@H]1CO`: the compound was classed as inactive in experiment [7], in [14], in experiment [15], in [8], in experiment [16] and in experiment [10]. Further, the compound was classed as inactive in experiment [11] and in experiment [12].
On to `C[C@]12CCC(=O)C=C1CC[C@@H]1[C@@H]2[C@@H](O)C[C@@]2(C)[C@H]1CC[C@]2(O)C(=O)CO`, for which, in experiment [3], the period change is -0.16 h (inactive). The inhibition in experiment [4] was -3% (inactive). Further, the fluorescence ratio (interference) in experiment [5] is 1 (inactive). Besides, the call in experiment [7], in experiment [15], in experiment [9], in experiment [16], in experiment [10] and in experiment [11] was inactive. The call in [12] and in experiment [6] was inactive. In [17], this compound gave an SSMD of 2.5. Moreover, the cell count in experiment [17] was 6980. The plate-normalised HSF1 focus index in experiment [17] is 1.13 (inactive).
As to `CCCCCCCCCCC[C@@H](C[C@@H]1OC(=O)[C@H]1CCCCCC)OC(=O)[C@H](CC(C)C)NC=O`, the remaining activity in experiment [13] is 84.7% (inactive).
